About 79,000 compounds went through this panel and 15% of them were active in at least one assay; those are over-represented in the sample as a whole. Activity calls are given as the source filed them. No stated cut-off is given here; in the data, active means growth inhibition above about 70%; inactive means the rest.
Columns and labels:
[1] = NCI Yeast Anticancer Drug Screen. Data for the rad50 strain (AID 155);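 further: 0% = growth of vehicle-only cultures of the same strain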; details: S. cerevisiae rad50 strain growth inhibition, active compounds read high
Outline: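 Cells are treated with compound, grown, and their growth is then scored against vehicle-only cultures of the same repair-deficient yeast strain.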

[2] = NCI Yeast Anticancer Drug Screen. Data for the mec2-1 strain (AID 157); details: S. cerevisiae mec2-1 strain, active compounds read high
Outline: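 mec2-1 yeast strain, carrying an alteration in DNA damage repair or cell cycle control, was exposed to compounds; growth inhibition was measured relative to vehicle-treated controls.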

[3] = NCI Yeast Anticancer Drug Screen. Data for the sgs1 mgt1 strain (AID 161);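 further: 0% = growth of cultures given vehicle only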; details: S. cerevisiae sgs1 mgt1 strain, active compounds read high
Outline: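 Yeast cells carrying a defined DNA-repair defect were exposed to test compounds. Growth inhibition was measured relative to vehicle-treated controls.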

[4] = NCI Yeast Anticancer Drug Screen. Data for the cln2 rad14 strain (AID 165);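 further: 0% = growth equal to vehicle treated cultures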; details: S. cerevisiae cln2 rad14 strain, active compounds read high
Outline: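 Yeast carrying cln2 and rad14 alterations (cell cycle control and DNA damage repair) were exposed to compounds. Growth inhibition was measured against vehicle-treated controls.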

[5] = NCI Yeast Anticancer Drug Screen. Data for the bub3 strain (AID 167); details: S. cerevisiae bub3 mutant strain, active compounds read high
Outline: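 Part of a panel of yeast mutants defective in DNA damage repair or cell cycle regulation. Each strain is grown with compound, and inhibition is calculated relative to solvent-treated cultures.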

[6] = NCI Yeast Anticancer Drug Screen. Data for the mlh1 rad18 strain (AID 175); details: S. cerevisiae mlh1 rad18 strain growth inhibition, active compounds read high
Outline: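 Growth inhibition of the yeast strain was measured after compound exposure and expressed relative to vehicle-treated controls. The strain carries defined defects in DNA damage repair.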

[7] = at 5.0 µM (retest, dose inferred, filed as 0.5)
[8] = at 50.0 µM (retest, dose inferred, filed as 5.0)

Measured: growth inhibition

O=S1(=O)c2ccccc2C(Br)C1Br (configuration not stated)
active: [1]; [8] 98% | [1]; at 50.0 µM 99.2% | [2]; [8] 99% | [2]; at 50.0 µM 99.5% | [3]; [8] 99% | [4]; [8] 99% | [4]; at 50.0 µM 99% | [5]; [8] 98% | [5]; at 50.0 µM 99.6% | [6]; [8] 99% | [6]; at 50.0 µM 99.3%
inactive: [1]; [7] 31% | [2]; [7] 30% | [3]; [7] 27% | [3]; at 50.0 µM 58.4% | [4]; [7] 22% | [5]; [7] 25% | [6]; [7] 56%

COc1ccc(-c2nc(N)n(C)c2SSc2c(-c3ccc(OC)cc3)nc(N)n2C)cc1
inactive: [1]; [7] 2% | [1]; [8] 26% | [1]; at 50.0 µM 23.6% | [2]; [7] -4% | [2]; [8] 26% | [2]; at 50.0 µM 5.2% | [3]; [7] 28% | [3]; [8] 27% | [3]; at 50.0 µM 2.5% | [4]; [7] 6% | [4]; [8] 30% | [4]; at 50.0 µM 6.95% | [5]; [7] 41% | [5]; [8] 50% | [5]; at 50.0 µM 3.6% | [6]; [7] -2% | [6]; [8] 28% | [6]; at 50.0 µM -15.6%

Clc1ccc(CN2COc3c(ccc4cccnc34)C2)c(Cl)c1
inactive: [1]; [7] 2% | [2]; [7] 2% | [2]; [8] 67% | [3]; [7] 4% | [4]; [7] -9% | [5]; [7] -6% | [6]; [7] 3%
active: [1]; [8] 91% | [1]; at 50.0 µM 98.1% | [2]; at 50.0 µM 98.9% | [3]; [8] 98% | [3]; at 50.0 µM 99% | [4]; [8] 98% | [4]; at 50.0 µM 97.7% | [5]; [8] 99% | [5]; at 50.0 µM 99% | [6]; [8] 98% | [6]; at 50.0 µM 99.1%

c1ccc(-c2cc(N3CCCCC3)c(-c3ccccc3)o2)cc1
inactive: [1]; [7] -1% | [1]; [8] 11% | [1]; at 50.0 µM 21.4% | [2]; [7] 9% | [2]; [8] 14% | [2]; at 50.0 µM 1.1% | [3]; [7] 8% | [3]; [8] 28% | [3]; at 50.0 µM 44.4% | [4]; [7] 1% | [4]; [8] 0% | [4]; at 50.0 µM -5.7% | [5]; [7] 7% | [5]; [8] 12% | [6]; [7] 15% | [6]; [8] 43% | [6]; at 50.0 µM 25.1%
active: [5]; at 50.0 µM 85.4%

COC(=O)c1cccc2c3ccccc3c3ccccc3c12
active: [1]; [8] 98% | [1]; at 50.0 µM 97.1% | [2]; [8] 98% | [2]; at 50.0 µM 99.5% | [3]; [8] 99% | [3]; at 50.0 µM 99.2% | [4]; [8] 97% | [4]; at 50.0 µM 99.5% | [5]; [8] 97% | [5]; at 50.0 µM 97.8% | [6]; [8] 99% | [6]; at 50.0 µM 99.2%
inactive: [1]; [7] 6% | [2]; [7] 15% | [3]; [7] 8% | [4]; [7] 6% | [5]; [7] 12% | [6]; [7] 9%

CN(C)C1=NC2=S(SC(Nc3ccccc3)=N2)S1 (configuration not stated)
inactive: [1]; [7] -4% | [1]; [8] 15% | [1]; at 50.0 µM 10.8% | [2]; [7] -7% | [2]; [8] 33% | [2]; at 50.0 µM -1% | [3]; [7] 10% | [3]; [8] 28% | [3]; at 50.0 µM -19.1% | [4]; [7] 10% | [4]; [8] 24% | [4]; at 50.0 µM -0.75% | [5]; [7] 3% | [5]; [8] 20% | [5]; at 50.0 µM 44% | [6]; [7] 24% | [6]; [8] 43% | [6]; at 50.0 µM -7.4%

CCC[CH2][Sn]([CH2]CCC)([O]C(=O)c1ccc(C)c(N)c1)[O]C(=O)c1ccc(C)c(N)c1
active: [1]; [7] 98% | [1]; [8] 98% | [1]; at 50.0 µM 91.7% | [2]; [7] 92% | [2]; [8] 92% | [2]; at 50.0 µM 92% | [3]; [7] 96% | [3]; [8] 96% | [3]; at 50.0 µM 92.5% | [4]; [7] 96% | [4]; [8] 96% | [4]; at 50.0 µM 91.3% | [5]; [7] 90% | [5]; [8] 90% | [5]; at 50.0 µM 89% | [6]; [7] 97% | [6]; [8] 97% | [6]; at 50.0 µM 87.5%

COC(=O)CCc1c(Cc2ccc[nH]2)[nH]c(C(=O)OCc2ccccc2)c1C
inactive: [1]; [7] -20% | [1]; at 50.0 µM 55% | [2]; [7] -12% | [3]; [7] -12% | [3]; at 50.0 µM 69% | [4]; [7] -32% | [5]; [7] -35% | [6]; [7] -5%
active: [1]; [8] 91% | [2]; [8] 92% | [2]; at 50.0 µM 71% | [3]; [8] 94% | [4]; [8] 95% | [4]; at 50.0 µM 77.5% | [5]; [8] 92% | [5]; at 50.0 µM 76.3% | [6]; [8] 94% | [6]; at 50.0 µM 74.8%

O=C1c2ccc(O)c(O)c2C(=O)c2cccc(O)c21
active: [1]; [8] 72% | [3]; [7] 83% | [3]; [8] 84% | [5]; [7] 91% | [5]; [8] 93% | [6]; [7] 83% | [6]; [8] 88%
inactive: [1]; [7] 68% | [1]; at 50.0 µM 28.1% | [2]; [7] 30% | [2]; [8] 49% | [2]; at 50.0 µM 3.9% | [3]; at 50.0 µM 36.6% | [4]; [7] 34% | [4]; [8] 46% | [4]; at 50.0 µM 22.7% | [5]; at 50.0 µM 18.4% | [6]; at 50.0 µM 26.3%

From PubChem BioAssay (NCI)
